According to PubChem BioAssay (EPA / NIEHS):
Calls of active or inactive are those of the source. How the source made its calls: active means hit-call score of the fitted dose curve at least 0.9, where 1 is the maximum; inactive means score below 0.9.

Legend:
[1] = ATG_AP_1_CIS: Attagene CIS-FACTORIAL HepG2 Assay for human Activator Protein 1 (AP-1) (AID 2282931); settings: HepG2 Attagene cis-factorial AP-1 reporter mRNA; actives raise or lower the signal
Summary of the method: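 Multiplexed HepG2 reporter assay, 24 h dosing. mRNA induction detected by RT-PCR plus capillary electrophoresis. Activity fitted in both directions against DMSO.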

[2] = ATG_AP_2_CIS: Attagene CIS-FACTORIAL HepG2 Assay for human Activator Protein 2 (AP-2) (AID 2282932); settings: HepG2 AP-2 cis-reporter, Attagene transcription factor profiling; actives raise or lower the signal
Summary of the method: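 HepG2, transient MRTU transfection, cis-regulated reporters; 24 h compound exposure; RNA isolated, RT-PCR, 6-FAM labelling, HpaI digest, CE fluorescence. DMSO = negative control/baseline, bidirectional fit.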

[3] = biological target: Retinoic acid receptor alpha (Homo sapiens) (UniProt P10276); test: ATG_DR5_RAR_CIS: Attagene CIS-FACTORIAL HepG2 Assay for human Retinoic Acid Receptor Alpha (RARE), DR5 submotif (AID 2282934); settings: HepG2 Attagene cis-factorial RARE DR5 reporter, mRNA; actives raise or lower the signal
Retinoic acid receptor alpha (Homo sapiens), sequence (P10276 whole entry, looked up): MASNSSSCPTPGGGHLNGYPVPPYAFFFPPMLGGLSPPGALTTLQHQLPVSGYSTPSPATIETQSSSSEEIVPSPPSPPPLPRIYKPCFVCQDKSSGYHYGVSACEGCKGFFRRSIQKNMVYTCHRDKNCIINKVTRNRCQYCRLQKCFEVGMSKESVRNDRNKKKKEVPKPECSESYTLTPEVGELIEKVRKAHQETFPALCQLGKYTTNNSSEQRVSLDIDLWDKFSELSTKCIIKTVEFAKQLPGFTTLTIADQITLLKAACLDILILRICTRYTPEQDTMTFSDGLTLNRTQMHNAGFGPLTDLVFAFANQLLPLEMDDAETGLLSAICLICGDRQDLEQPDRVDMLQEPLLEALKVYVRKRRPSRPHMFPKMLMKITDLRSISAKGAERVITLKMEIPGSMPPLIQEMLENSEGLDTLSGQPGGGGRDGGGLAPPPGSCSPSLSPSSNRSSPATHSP
Summary of the method: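 Reporter transcripts from a DR5-regulated unit, measured via RT-PCR plus capillary electrophoresis, reflect endogenous RAR activity in transiently transfected human HepG2 liver cells. Exposure lasted 24 h; gain or loss of signal scored against DMSO.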

[4] = biological target: Transcription factor E2F1 (Homo sapiens) (UniProt Q01094); test: ATG_E2F_CIS: Attagene CIS-FACTORIAL HepG2 Assay for human E2F Transcription Factor 1 (AID 2282935); settings: HepG2 Attagene cis-reporter, E2F reporter RNA transcripts; actives raise or lower the signal
Transcription factor E2F1 (Homo sapiens), sequence (Q01094 whole entry, looked up): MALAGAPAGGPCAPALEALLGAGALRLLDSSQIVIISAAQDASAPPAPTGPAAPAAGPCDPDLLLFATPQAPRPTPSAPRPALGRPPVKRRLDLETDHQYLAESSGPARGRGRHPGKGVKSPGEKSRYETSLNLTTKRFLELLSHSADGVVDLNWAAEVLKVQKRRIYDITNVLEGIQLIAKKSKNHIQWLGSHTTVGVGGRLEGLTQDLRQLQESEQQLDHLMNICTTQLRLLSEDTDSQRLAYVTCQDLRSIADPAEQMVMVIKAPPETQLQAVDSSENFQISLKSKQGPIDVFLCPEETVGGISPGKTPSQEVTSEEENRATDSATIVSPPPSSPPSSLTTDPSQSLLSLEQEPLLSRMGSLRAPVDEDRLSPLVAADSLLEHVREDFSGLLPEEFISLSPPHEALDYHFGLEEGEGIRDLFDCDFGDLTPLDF
Summary of the method: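 Cis-element reporter mRNA induction in transiently transfected HepG2, 24 h exposure. Activity fitted in both directions relative to DMSO negative control.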

[5] = ATG_E_Box_CIS: Attagene CIS-FACTORIAL HepG2 Assay for human Enhancer Box (E-box) (AID 2282936); settings: HepG2 E-box cis-reporter transcription, actives raise or lower the signal
Summary of the method: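 Cells: HepG2 (human liver), transient MRTU transfection. Exposure 24 h. RNA → oligo(dT) RT → PCR → 6-FAM label → HpaI → CE. Activity fitted both directions relative to DMSO.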

[6] = ATG_M_61_CIS: Attagene CIS-FACTORIAL HepG2 Assay for M61 Transcription Factor (Internal Marker) (AID 2282937); settings: HepG2 Attagene CIS-FACTORIAL M61 internal marker reporter; actives raise or lower the signal
Summary of the method: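 Endogenous transcription factor activity in HepG2 is read through transiently transfected cis-element reporter units. After 24 h dosing, RNA undergoes reverse transcription, PCR and primer extension with 6-FAM before capillary electrophoresis; DMSO-referenced bidirectional fit.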

[7] = ATG_EGR_CIS: Attagene CIS-FACTORIAL HepG2 Assay for human Early Growth Response 1 (EGR1) (AID 2282938); settings: HepG2 Attagene CIS-FACTORIAL EGR reporter mRNA; actives raise or lower the signal
Summary of the method: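 Activity is taken as induction or loss of reporter mRNA versus DMSO, fitted bidirectionally. Transcripts from cis-regulated reporter units in transiently transfected HepG2 were measured after 24 h by RT-PCR with capillary electrophoresis.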

[8] = ATG_Ets_CIS: Attagene CIS-FACTORIAL HepG2 Assay for human Erythroblast Transformation Specific (ETS) (AID 2282941); settings: HepG2 ETS cis-reporter transcription, actives raise or lower the signal
Summary of the method: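 Human HepG2 hepatoma cells were transiently transfected with promoter-driven reporter constructs and treated for 24 hours. Reporter transcripts were quantified by RT-PCR with fluorescent primer extension; bidirectional curve fitting used DMSO as reference.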

[9] = biological target: Hepatocyte nuclear factor 3-beta (Homo sapiens) (UniProt Q9Y261); test: ATG_FoxA2_CIS: Attagene CIS-FACTORIAL HepG2 Assay for human Forkhead box A2 (FOXA2) (AID 2282942); settings: HepG2 cis-reporter transcription factor activity, 24 h; actives raise or lower the signal
Hepatocyte nuclear factor 3-beta (Homo sapiens), sequence (Q9Y261 whole entry, looked up): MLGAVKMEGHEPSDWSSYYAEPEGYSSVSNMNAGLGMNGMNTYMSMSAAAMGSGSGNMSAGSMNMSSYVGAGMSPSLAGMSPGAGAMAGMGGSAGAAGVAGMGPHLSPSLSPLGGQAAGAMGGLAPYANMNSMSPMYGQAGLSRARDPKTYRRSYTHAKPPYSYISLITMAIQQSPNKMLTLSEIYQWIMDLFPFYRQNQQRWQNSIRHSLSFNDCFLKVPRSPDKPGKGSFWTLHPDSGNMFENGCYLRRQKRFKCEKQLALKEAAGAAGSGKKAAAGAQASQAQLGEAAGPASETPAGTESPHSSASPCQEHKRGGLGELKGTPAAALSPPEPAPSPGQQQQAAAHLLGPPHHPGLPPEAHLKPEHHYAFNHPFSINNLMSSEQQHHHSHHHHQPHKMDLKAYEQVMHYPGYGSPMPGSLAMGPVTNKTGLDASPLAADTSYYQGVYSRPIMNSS
Summary of the method: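 Reporter transcript induction is measured by fluorescence after capillary electrophoresis of RT-PCR products from HepG2 cells exposed 24 h. Cis-regulated reporter units report endogenous factor activity; curves fitted both directions against DMSO.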

[10] = ATG_FoxO_CIS: Attagene CIS-FACTORIAL HepG2 Assay for human Forkhead box O (FoxO) (AID 2282943); settings: HepG2 Attagene cis-reporter, FoxO element, mRNA; actives raise or lower the signal
Summary of the method: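 Endogenous transcription factor activity read from multiplexed cis-promoter reporter transcripts in transiently transfected HepG2, 24 h after dosing. Reporter RNA measured via RT-PCR plus capillary electrophoresis of FAM-labeled products; gain or loss relative to DMSO.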

[11] = ATG_GATA_CIS: Attagene CIS-FACTORIAL HepG2 Assay for human GATA Binding Protein (AID 2282944); settings: HepG2 GATA cis-element reporter, Attagene multiplex mRNA; actives raise or lower the signal
Summary of the method: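 Transfected cis-reporter HepG2 cells were treated with chemicals for 24 hours. Total RNA was then converted to cDNA, amplified with reporter-specific primers and analysed by fluorescent capillary electrophoresis, using DMSO-treated wells as baseline.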

[12] = ATG_GLI_CIS: Attagene CIS-FACTORIAL HepG2 Assay for human Zinc Finger Protein GLI1 (AID 2282945); settings: HepG2, Attagene cis-factorial reporter mRNA, GLI element; actives raise or lower the signal
Summary of the method: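 Bidirectional curve fits relative to DMSO, using reporter mRNA levels from RT-PCR plus capillary electrophoresis. Cells were HepG2 transiently carrying cis-regulated reporter constructs, harvested 24 h after dosing.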

[13] = biological target: Bile acid receptor (Homo sapiens) (UniProt Q96RI1); test: ATG_IR1_CIS: Attagene CIS-FACTORIAL HepG2 Assay for human Nuclear Receptor Subfamily 1 Group H Member 4 (NR1H4), IR1 submotif (AID 2282946); settings: IR1 reporter transcription, actives raise or lower the signal
Bile acid receptor (Homo sapiens), sequence (Q96RI1 whole entry, looked up, the tested form may be a part): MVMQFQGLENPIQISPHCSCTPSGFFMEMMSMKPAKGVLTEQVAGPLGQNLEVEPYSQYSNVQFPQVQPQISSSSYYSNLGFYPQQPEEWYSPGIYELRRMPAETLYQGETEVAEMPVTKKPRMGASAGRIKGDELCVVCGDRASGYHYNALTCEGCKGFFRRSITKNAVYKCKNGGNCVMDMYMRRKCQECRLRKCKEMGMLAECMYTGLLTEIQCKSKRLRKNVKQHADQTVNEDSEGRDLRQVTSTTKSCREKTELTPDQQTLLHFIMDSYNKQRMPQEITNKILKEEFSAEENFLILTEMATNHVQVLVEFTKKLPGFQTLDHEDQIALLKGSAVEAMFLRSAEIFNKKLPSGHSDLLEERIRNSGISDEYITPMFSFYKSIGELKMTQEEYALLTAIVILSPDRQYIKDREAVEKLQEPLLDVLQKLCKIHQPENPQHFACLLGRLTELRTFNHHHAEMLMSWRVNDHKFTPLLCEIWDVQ
Summary of the method: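 Cells (human HepG2) carry transiently transfected cis-promoter reporter transcription units. Compounds are incubated 24 h, total RNA is reverse-transcribed and amplified, and labelled fragments are resolved by capillary electrophoresis. Curves use DMSO as baseline.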

[14] = ATG_GRE_CIS: Attagene CIS-FACTORIAL HepG2 Assay for human Glucocorticoid Response Elements (GRE) (AID 2282947); settings: HepG2 GRE cis-reporter, Attagene multiplex mRNA; actives raise or lower the signal
Summary of the method: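 Transient MRTU transfection of human HepG2 liver cells; cis-regulated reporters report endogenous factors. 24 h dosing → RNA isolation → RT-PCR → 6-FAM primer extension → HpaI cut → CE fragment analysis. Bidirectional fit, DMSO negative control.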

[15] = ATG_ISRE_CIS: Attagene CIS-FACTORIAL HepG2 Assay for human Interferon Regulatory Factor 1 (IRF1) binding to an Interferon-Stimulated Response Element (ISRE) (AID 2282948); settings: HepG2 ISRE cis-reporter (Attagene), mRNA transcription readout; actives raise or lower the signal
Summary of the method: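 Cell-based cis-reporter assay; HepG2; 24 h exposure; reporter mRNA by RT-PCR plus capillary electrophoresis fluorescence; activity in either direction scored relative to DMSO.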

[16] = ATG_M_06_CIS: Attagene CIS-FACTORIAL HepG2 Assay for M06 Transcription Factor (Internal Marker) (AID 2282950); settings: HepG2 Attagene CIS-FACTORIAL M06 internal marker reporter; actives raise or lower the signal
Summary of the method: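 Cells (HepG2, transiently carrying cis-driven reporter units) receive chemical for 24 h before RNA isolation. Reporter cDNA is PCR-amplified, FAM-labelled by primer extension, HpaI-digested and sized on a capillary analyser.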

[17] = ATG_M_19_CIS: Attagene CIS-FACTORIAL HepG2 Assay for M19 Transcription Factor (Internal Marker) (AID 2282939); settings: HepG2 Attagene CIS-FACTORIAL M19 internal marker reporter; actives raise or lower the signal
Summary of the method: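 Chemical-treated HepG2 (24 h) with MRTU constructs; reporter transcripts detected by fluorescent RT-PCR fragment analysis on capillary electrophoresis. Internal background marker, DMSO as baseline.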

[18] = ATG_ERE_CIS: Attagene CIS-FACTORIAL HepG2 Assay for Estrogen Response Element (ERE) (AID 2282940); settings: HepG2 ERE cis-reporter, Attagene RNA transcript; actives raise or lower the signal
Summary of the method: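 Human liver cells (HepG2) bearing transiently transfected, promoter-regulated reporter units were exposed 24 h. Reporter mRNA induction was detected by capillary electrophoresis of labelled RT-PCR products and fitted bidirectionally to DMSO.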

[19] = ATG_M_32_CIS: Attagene CIS-FACTORIAL HepG2 Assay for M32 Transcription Factor (Internal Marker) (AID 2282949); settings: HepG2 Attagene cis-factorial M32 reporter, mRNA; actives raise or lower the signal;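 further: background control marker of the multiplexed CIS panel rather than a real target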
Summary of the method: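 HepG2 cells transiently transfected with multiplexed cis-regulated reporter units, dosed 24 h. Reporter mRNA quantified by RT-PCR, 6-FAM labelling, HpaI digestion and capillary electrophoresis; bidirectional fit vs DMSO.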

Measured: AC50

ClCCCCl
not listed: [17] | [18] | [19]
inactive: all other assays above

Cc1cc(-c2cc(C)c(N)c(C)c2)cc(C)c1N
not listed: [13] | [19]
inactive: all other assays above

O=NN1CCCCCCC1
not listed: [17]
inactive: all other assays above

CC(c1ccc(O)cc1)c1ccc(O)cc1
active: [18] 0.701 µM | [8] 137 µM
not listed: [4] | [6] | [13] | [16] | [17] | [19]
inactive: all other assays above

Cc1cc(Cl)ccc1N
not listed: [3] | [6] | [7] | [13] | [18]
inactive: all other assays above

ClCCN1CCOCC1
not listed: [4] | [6]
inactive: all other assays above

Nc1ccc(-c2ccccc2)cc1
active: [18] 32 µM
not listed: [4] | [13] | [14] | [17]
inactive: all other assays above

CC(C)=CC1C(C(=O)OCc2cccc(Oc3ccccc3)c2)C1(C)C (stereo not drawn)
active: [18] 100 µM
not listed: [7] | [17]
inactive: all other assays above

Cc1cc(SCc2sc(-c3ccc(C(F)(F)F)c(F)c3)nc2C)ccc1OCC(=O)O
active: [2] 51.2 µM | [15] 42.8 µM
not listed: [4] | [7] | [17]
inactive: all other assays above
